Data reported in PubChem BioAssay.
Values joined by “and” are separate entries in the source; they are usually repeats but may differ in a detail not shown here. Equal entries are not always repeated. The source holds several records for some structures; these can differ, active in one and inactive in another. Active and inactive are the calls of the source. Cut-off read from the data, not from the text of the source: active = parasite load remaining mostly below about 12% (no sharp cut-off); inactive = mostly above about 10%.

Assay: liver-stage malaria parasite growth inhibition, primary screen, cell-based, HepG2, luciferase luminescence, HepG2 viability (AID 624349);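 note: 100% = mean of DMSO negative control wells on the same plate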
Conditions: P. berghei liver stage in HepG2, luciferase luminescence, concentration not given here; parasite load remaining: stronger effect = lower value; viability: measured here: HepG2 viability without parasites
In the case of `CN(C)CC[C@@H](c1ccc(Br)cc1)c1ccccn1`, the parasite load remaining is reported as 84.6% (inactive) and the viability is reported as 70.1%.
In the case of `CCN(CC)CCNC(=O)c1ccc(NC(C)=O)cc1`, the parasite load remaining is reported as 46.9% (inactive) and the viability is reported as 102%.
With `CC(C(=O)O)c1ccc(CC2CCCC2=O)cc1` (stereo unspecified) the parasite load remaining was 108% (inactive) and the viability was 79.1%.
In the case of `Cc1cn([C@H]2C=C[C@@H](CO)O2)c(=O)[nH]c1=O`, the parasite load remaining is reported as 72.2% (inactive) and 110% (inactive) and the viability is reported as 107% and 74.4%.
For `C[C@H](NC(CCc1ccccc1)C(=O)O)C(=O)N1CCC[C@H]1C(=O)O` (stereo partly specified), the parasite load remaining was 94.1% (inactive) and 49.6% (inactive) and the viability was 70.8% and 156%.
In the case of `CCOC(=O)c1ncn2c1CN(C)C(=O)c1cc(F)ccc1-2`, the parasite load remaining is reported as 6.63% (inactive) and 66.3% (inactive) and the viability is reported as 73.1% and 107%.
For `CC(=O)[C@]1(O)Cc2c(O)c3c(c(O)c2[C@@H](O[C@H]2C[C@H](N)[C@H](O)[C@H](C)O2)C1)C(=O)c1ccccc1C3=O`, the parasite load remaining was -0.405% (inactive) and 0.045% (active) and the viability was 2.19% and 69.5%.
For `C=CCc1ccccc1OCC(O)CNC(C)C` (stereo unspecified), the parasite load remaining was 48.8% (inactive) and 53.9% (inactive) and 74.6% (inactive) and the viability was 101% and 91.5% and 140%.
For `Cc1[nH]c(=O)c(C#N)cc1-c1ccncc1`, the parasite load remaining was 79.2% (inactive) and 78.4% (inactive) and 15.3% (inactive) and the viability was 69% and 68.9% and 65.5%.
For `Nc1c2c(nc3ccccc13)CCCC2O` (stereo unspecified), the parasite load remaining was 125% (inactive) and 39.9% (inactive) and the viability was 110% and 112%.
In the case of `Nc1nc2c(ncn2COC(CO)CO)c(=O)[nH]1`, the parasite load remaining is reported as 53.7% (inactive) and 86.2% (inactive) and 12.5% (inactive) and the viability is reported as 114% and 95.7% and 65%.
With `CCN1CCC[C@H]1CNC(=O)c1c(O)c(Cl)cc(Cl)c1OC` the parasite load remaining was 132% (inactive) and 60.7% (inactive) and the viability was 135% and 99%.
In the case of `Cc1cccc(C)c1NC(=O)C(C)N` (stereo unspecified), the parasite load remaining is reported as 112% (inactive) and 108% (inactive) and the viability is reported as 79.8% and 73.3%.
In the case of `Nc1nnc(-c2cccc(Cl)c2Cl)c(N)n1`, the parasite load remaining is reported as 90.9% (inactive) and 119% (inactive) and 49.7% (inactive) and the viability is reported as 105% and 77.7% and 112%.
In the case of `NNc1nncc2ccccc12`, the parasite load remaining is reported as 83.7% (inactive) and 102% (inactive) and 72.4% (inactive) and the viability is reported as 72.8% and 96.1% and 95%.
In the case of `CCN1CCCC1CNC(=O)c1cc(S(=O)(=O)CC)c(N)cc1OC` (stereo unspecified), the parasite load remaining is reported as 79.8% (inactive) and the viability is reported as 68.8%.
With `C=Cc1c(C)c2cc3[nH]c(cc4nc(cc5nc(cc1[nH]2)C(C)=C5CCC(=O)O)C(CCC(=O)O)=C4C)c(C)c3C=C` the parasite load remaining was 108% (inactive) and the viability was 65.3%.
With `Clc1ccc2nsnc2c1NC1=NCCN1` the parasite load remaining was 61.3% (inactive) and 52.1% (inactive) and the viability was 95.4% and 240%.
In the case of `COc1cc(C(=O)OCCCN2CCCN(CCCOC(=O)c3cc(OC)c(OC)c(OC)c3)CC2)cc(OC)c1OC`, the parasite load remaining is reported as 44% (inactive) and 120% (inactive) and 14% (inactive) and the viability is reported as 47.9% and 91.2% and 76.5%.
With `CCc1c(C)[nH]c2c1C(=O)C(CN1CCOCC1)CC2` (stereo unspecified) the parasite load remaining was 36.3% (inactive) and 102% (inactive) and the viability was 89.9% and 75.4%.
For `COc1ccccc1N1CCN(CC(O)COc2cccc3ccccc23)CC1` (stereo unspecified), the parasite load remaining was 54.9% (inactive) and 58.6% (inactive) and 42.9% (inactive) and the viability was 66.8% and 61.4% and 114%.
For `CN(C)CC[C@@H](c1ccc(Cl)cc1)c1ccccn1`, the parasite load remaining was 51.2% (inactive) and the viability was 68.9%.
With `CN(C)CCOC(=O)COc1ccc(Cl)cc1` the parasite load remaining was 72.9% (inactive) and 143% (inactive) and the viability was 96.7% and 93.9%.
In the case of `Brc1c(NC2=NCCN2)ccc2nccnc12`, the parasite load remaining is reported as 54.7% (inactive) and the viability is reported as 94.9%.
In the case of `O=C1N(c2ccccc2)c2ccccc2C1(Cc1ccncc1)Cc1ccncc1`, the parasite load remaining is reported as 77.9% (inactive) and the viability is reported as 65.3%.
In the case of `CN(Cc1cnc2nc(N)nc(N)c2n1)c1ccc(C(=O)N[C@@H](CCC(=O)O)C(=O)O)cc1`, the parasite load remaining is reported as 8.84% (inactive) and 39.4% (inactive) and 21.9% (inactive) and the viability is reported as 38.7% and 143% and 94.1%.
For `Nc1ccn([C@H]2CC[C@@H](CO)O2)c(=O)n1`, the parasite load remaining was 89% (inactive) and 87.9% (inactive) and 17.9% (inactive) and the viability was 73.7% and 72.5%.
For `CCN1CCC[C@H]1CNC(=O)c1cc(S(N)(=O)=O)ccc1OC`, the parasite load remaining was 118% (inactive) and 67.6% (inactive) and the viability was 78.9% and 220%.
In the case of `Oc1ccc(C2CNCCc3c2cc(O)c(O)c3Cl)cc1` (stereo unspecified), the parasite load remaining is reported as 97.3% (inactive) and 13% (inactive) and the viability is reported as 74.7% and 61%.
In the case of `Cc1ccc(C(=O)Nc2ccc(S(=O)(=O)O)c3cc(S(=O)(=O)O)cc(S(=O)(=O)O)c23)cc1NC(=O)c1cccc(NC(=O)Nc2cccc(C(=O)Nc3cc(C(=O)Nc4ccc(S(=O)(=O)O)c5cc(S(=O)(=O)O)cc(S(=O)(=O)O)c45)ccc3C)c2)c1`, the parasite load remaining is reported as 42.8% (inactive) and 57% (inactive) and the viability is reported as 89.5% and 106%.
For `NC1CCN(c2cccc(Cl)n2)CC1`, the parasite load remaining was 103% (inactive) and the viability was 71.3%.
With `COc1ccc(C2CNC(=O)C2)cc1OC1CCCC1` (stereo unspecified) the parasite load remaining was 73.2% (inactive) and 98.7% (inactive) and 48.7% (inactive) and the viability was 91.9% and 79% and 67.5%.
For `CNCC(O)c1ccc(O)c(O)c1` (stereo unspecified), the parasite load remaining was 40.1% (inactive) and the viability was 89%.
With `CNC[C@H](O)c1cccc(O)c1` the parasite load remaining was 64.7% (inactive) and 44.2% (inactive) and the viability was 77.3% and 99.6%.
For `Cc1scc2c1N(C(=O)CN1CCN(C)CC1)c1ccccc1NC2=O`, the parasite load remaining was 42.9% (inactive) and 96% (inactive) and 50.1% (inactive) and the viability was 49.7% and 86.8% and 142%.
In the case of `C=CC(N)CCC(=O)O` (stereo unspecified), the parasite load remaining is reported as 117% (inactive) and 83.3% (inactive) and 20.7% (inactive) and the viability is reported as 112% and 77.9% and 99.3%.
For `OCc1cc(C(O)CNCCCCCCOCCCCc2ccccc2)ccc1O` (stereo unspecified), the parasite load remaining was 94.7% (inactive) and 45.6% (inactive) and 21.7% (inactive) and the viability was 96% and 67.2% and 65.5%.
For `C[N+](C)(C)CCCCCC[N+](C)(C)C`, the parasite load remaining was 28% (inactive) and 143% (inactive) and 127% (inactive) and the viability was 48% and 87.6% and 90.7%.
